Bioassay records: PubChem, National Center for Advancing Translational Sciences (NCATS)
ClpP mod: qHTS Assay for Activators of ClpP. ATP-dependent Clp protease proteolytic subunit (Bacillus subtilis (strain 168)), P80244. Potency, µM (top dose mostly 57.5 µM), for the others: top-dose activity change, negative = active. purified B. subtilis ClpP, FRET peptide cleavage, 20 min. actives 1.9% (n = 340,000); active = well fitted falling curve with a large enough effect; inconclusive = small, poorly fitted or top-dose-only effect; inactive = no such curve, though single readings can be large or run the other way; note: potency is the fitted concentration of half-maximal effect; the source files actives as falling curves though it sought activators and does not explain the sign; nearly all actives have a fitted effect of over 65% in size
Target sequence (P80244 whole entry, looked up): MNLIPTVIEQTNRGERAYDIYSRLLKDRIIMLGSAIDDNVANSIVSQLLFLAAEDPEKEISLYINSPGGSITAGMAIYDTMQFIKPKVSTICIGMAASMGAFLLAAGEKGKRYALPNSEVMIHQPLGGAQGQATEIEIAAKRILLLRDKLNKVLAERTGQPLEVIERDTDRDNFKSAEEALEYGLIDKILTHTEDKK
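ClpP 10 microg/mL final, pH 8 Tris/KCl buffer with BSA, glycerol, Tween-20; compound pinned in; FRET-FV substrate; RT 20 min; Ex320/Em430; ΔFRET vs ADEP 5.8 microM, DMSO, no enzyme.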
BCR signal inh: inhibitors of chronic active B-cell receptor signaling; ABC-DLBCL IkBa-CBG/CBR reporter, luminescence ratio, 4 h; Potency, µM (doses to about 46.1 µM), for inactives: top-dose activity change, negative = inhibition, most hits filed as inhibitors; actives 0.05% (n = 340,000); AID 493014; active = well fitted inhibition curve with a large enough effect in the signal ratio, with a control signal flat, not every such curve was filed as active; inconclusive = small, poorly fitted or top-dose-only effect, or effect the other way, or a change in a side signal; the % refers to the signal ratio;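 note: potency is the fitted concentration of half-maximal effect; plate controls were basal doxycycline-induced cells for no effect and cells given 10 µM MG132 for full effect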
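Compounds up to 46 uM were incubated four hours with TMD8 cells whose green CBG68 luciferase is fused to IkappaBalpha; red CBR luminescence normalised the signal, and concentration-effect curves were fitted to fusion, red and ratio data.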
ALOX12 inh: blocks human arachidonate 12S-lipoxygenase; purified 12hLO, xylenol orange hydroperoxide absorbance; Potency, µM (doses to about 108 µM), for inactives: at the highest dose activity change, negative = inhibition, most hits filed as inhibitors; actives 1.1% (n = 580,000); AID 1671190; active = well fitted inhibition curve with a large enough effect; inconclusive = small, poorly fitted or top-dose-only effect, or another doubt; inactive = no such curve, though single readings can be large or run the other way; note: potency is the fitted concentration of half-maximal effect; % is set by controls: 0 for no effect and ±100 for the full control effect
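Purified human 12hLO at 150 nM in 25 mM Hepes, 0.01% Triton X-100, pH 7.0, preincubated 15 min at room temperature with compound. Reaction started with 40 uM arachidonic acid, 30 min at room temperature. Hydroperoxide measured by Fe-xylenol orange, 573/405 nm absorbance ratio.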
KCNH2 WT inh: blocks the wildtype human KCNH2 potassium channel. AID 720551. U2OS, BacMam KCNH2, thallium flux FluxOr; stronger effect = lower value. actives 0.37% (n = 340,000). activity change, % at 1.84 µM;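 active = maximum activity change below -70%; inconclusive = maximum activity change between -70% and -50%; inactive = maximum activity change above -50%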; note: % is set by controls: 0 for no effect and ±100 for the full control effect
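U2OS cells were transduced with wild-type KCNH2 virus (2.03 x 10^8 / mL) for 4 h at room temperature, then cultured overnight at 37 C. Thallium flux was read with FluxOr dye. Rate constants were normalized to DMSO controls.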
LDHA inh: blocks human lactate dehydrogenase A. purified LDHA, NADH/diaphorase-resazurin fluorescence; stronger effect = lower value. P00338. activity change, % (values are at about 110 or 230 µM). actives 0.15% (n = 480,000). AID 1347041; in the data active = activity change below about -30%; inconclusive = mostly about -25% to -30%;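 note: plate controls were DMSO wells for no effect and wells without enzyme for full effect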
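LDH5 2 nM; NADH 0.06 mM, pyruvate 0.2 mM; 200 mM Tris pH 7.4, EDTA, Tween-20; 5 min RT. Detection: diaphorase 0.133 mg/mL + resazurin 37 µM, fluorescence ex540/em590 at 0 and 20 min; normalized to enzyme-free and DMSO wells.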
KCNH2 3.1 block: KCNH2 3.1 (human) potassium channel inhibition | U2OS KCNH2 3.1, thallium flux FluxOr; stronger effect = lower value | activity change, % (tested at about 1.8 µM) | actives 0.95% (n = 340,000);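 active = maximum activity change below -70%; inconclusive = maximum activity change from -70% to -50%; inactive = maximum activity change above -50%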;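 note: thallium influx rate constant from kinetic fluorescence after stimulation buffer; % is set by controls: 0 for no effect and ±100 for the full control effect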
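Normalized rate constant (relative to positive and negative DMSO controls) derived from a 2 min kinetic fluorescence read after stimulation; U2OS cells expressing the 3.1 isoform via virus at 1.77 x 10^8 /mL.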
* marks the source's active call; other numbers are inactive results; ? = inconclusive; . = no result given; ! = not confirmed by another sample; [ ] = another dose, or the depositor's remark. Rows were chosen to be rich in hits. Some 3% of all compounds tested hit in one or more screens of this group.

SMILES | ClpP mod | BCR signal inh | ALOX12 inh | KCNH2 WT inh | LDHA inh | KCNH2 3.1 block
O=C(O)CCC(=O)N1CCC2(CC1)Cc1ccccc1N(C(=O)c1ccc(Cl)cc1)C2 | . | . | -1%[6.33 µM] | . | . | .
Cc1ccc2nc(N3C(=O)C(O)=C(C(=O)c4ccco4)C3c3ccc(O)cc3)sc2c1 (stereo not drawn) | . | ? | 22µM*! | . | 1 | .
O=C(CSc1nnnn1-c1ccccc1)c1ccc(Cl)s1 | . | . | -20% | . | 10 | .
Cc1ccc(-n2c(=O)c3sccc3n(Cc3cc(=O)n4ccccc4n3)c2=O)cc1 | 32µM*! | 4% | -7% | 0 | -5 | 3
CCOc1cc(/C=C(\C#N)C(=O)NCC2CCCO2)ccc1OCC(N)=O (stereo not drawn) | -2% | 4% | ? | -136* | -8 | -185*
Cc1cccnc1NCC(O)COc1ccccc1 (stereo not drawn) | 28µM* | 9% | -7% | -1 | -8 | -10
Cc1cc(=O)n2c3ccccc3n(CC(O)CN3CCC(C)CC3)c2c1C#N (stereo not drawn) | 35µM* | 6% | -11% | -1 | 5 | 8
CN(C)c1cccc(-c2cc(N3CCC(C(N)=O)CC3)ncn2)c1 | . | . | . | . | 3 | .
COc1cccc(Nc2ccc(CN3CCC(C)(NC(C)=O)C3)cc2)c1 (stereo not drawn) | . | . | -6%[176 µM] | . | . | .
c1cncc(-c2cc(NCc3cccs3)ncn2)c1 | . | . | 40µM* | . | . | .
O=C1CCc2cc(-c3csc(Nc4ccccc4)n3)ccc2N1 | . | . | ? | . | 5 | .
Cc1nc(-c2cn[nH]c2)c2cc(C)oc2n1 | 28µM* | 2% | 28% | -1 | -7 | 11
Cc1sc2c3ccsc3ccc2[n+]1C | . | -4% | 16µM* | 9 | -14 | 3
CCCC(=O)Nc1ccc(C(=O)NCc2cccnc2)cc1 | . | . | ? | . | 2 | .
O=C(NCCc1c[nH]c2ccccc12)C1CCN(S(=O)(=O)c2ccccc2)CC1 | 0% | 1% | 3% | 1 | -1 | -2
CNCCCNCc1ccc(C)s1 | . | . | ? | . | 2 | .
O=[N+]([O-])c1ccc(CN2CCN(c3ccc([N+](=O)[O-])cc3)CC2)cc1 | ? | 3% | 3.5µM* | -73* | -15 | -4
Cc1ccc(NC(=O)CN2C(=O)NC(Cc3c[nH]c4ccccc34)C2=O)cc1 (stereo not drawn) | -3% | 0% | ? | -26 | -7 | -101*
CC(C)N1CCc2c(C#N)c(NCc3ccccc3)n3cnnc3c2C1 | . | . | -23% | . | 0 | .
CN(C1CCCCC1)S(=O)(=O)c1ccc(NC(=O)C2CCCCC2C(=O)O)cc1 (stereo not drawn) | 32µM* | 1% | -21% | -5 | -3 | -12
COC(=O)c1c(NC(=O)c2c(-c3ccccc3Cl)noc2C)sc2c1CCCC2 | . | . | ? | . | 5 | .
Cc1cccc(CC(=O)N2CCc3c(nc4cc[nH]n4c3=O)C2)c1 | . | . | 17% | . | . | .
Cc1ccc(C(=O)NC(=S)Nc2ccc3c(c2)OCCO3)c(C)c1 | 1% | ? | 13µM* | -20 | 2 | -16
CCCCn1c(O)c(C2=Nc3ccccc3SC(c3cccc(O)c3)C2)c(=O)[nH]c1=O (stereo not drawn) | . | . | ? | . | 4 | .
COC(=O)c1ccc(NC(=S)NC(=O)C2CCC2)cc1 | -2% | -1% | ? | -4 | -9 | -5
O=C(N/N=C/c1ccc([N+](=O)[O-])o1)C1CCCCC1 | . | . | ? | . | 4 | .
Nc1ccc(N2CCCCC2)c(S(=O)(=O)Nc2ccccc2Cl)c1 | . | 10% | ? | -3 | 9 | -27
CCN1CCC(NC(=O)C23CC4CC(CC(C4)C2)C3)CC1 | . | . | ? | . | 4 | .
